In PubChem BioAssay AID1259416 (Broad Institute, 2018):
Values joined by “and” are separate entries in the source; they are usually repeats but may differ in a detail not shown here. Equal entries are not always repeated. In all, about 69,000 compounds went through this assay and about 2,600 (3.8%) were called active. Cut-off read from the data, not from the text of the source: active = activity change below about -70% (passing the limit was not always enough); inconclusive = no clear call, values can overlap the other calls. What follows is part of a selection rich in actives, with near analogues and random picks from the rest. The source holds several records for some structures; these can differ, active in one and inactive in another.

assay: inhibitors of Toxoplasma growth in IFN-γ-primed hosts – cell-based, primary screen (AID 1259416); settings: Toxoplasma gondii growth in IFN-gamma-treated host cells; stronger effect = lower value; concentration not given here;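 note: host cells are HeLa cells infected with Toxoplasma gondii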

| Structure (SMILES) | activity change, negative = inhibition |
| --- | --- |
| CC(=O)Nc1ccc(-c2cn3nc(C)c(C)nc3n2)cc1 | -0.582% (inactive) |
| COc1ccc(CNC(=O)c2c(O)c3cccnc3n(-c3ccc(F)cc3)c2=O)cc1 | 85.2% (inactive) |
| COc1ccc(S(=O)(=O)Nc2ccc3c(c2)C(=O)N([C@@H](C)CO)C[C@H](C)[C@H](CN(C)Cc2ccc(C(F)(F)F)cc2)OCCCC[C@@H](C)O3)cc1 | -47% (inactive) |
| Cc1cccc(C(=O)N2CCC3(CC2)CC(CC(=O)NCC2CC2)c2ccccc2O3)n1 (centres undefined) | 0.492% (inactive) |
| Cc1noc(C)c1CN1CC2C[C@H](C(=O)NCCN(C)C)N(C)C2C1 (some centres undefined) | -7.4% (inactive) |
| Cc1ccc(-c2nc3c(s2)CN(C(=O)Nc2ccc(C)cc2C)CC3)cc1 | 210% (inactive) |
| O=S(=O)(c1ccc2c(c1)OCCO2)N1CCN(c2ccc(C(F)(F)F)cn2)CC1 | -88% (active) |
| CN(C)c1nc2c(c(=O)[nH]1)CCN(C(=O)C1(c3ccc(Cl)cc3)CCC1)C2 | -11.9% (inactive) |
| C[C@H]1O[C@@H](O[C@H]2[C@@H](O)C[C@H](O[C@H]3[C@@H](O)C[C@H](O[C@H]4CC[C@]5(C)C6C[C@@H](O)[C@]7(C)[C@@H](C8=CC(=O)OC8)CC[C@]7(O)C6CC[C@@H]5C4)O[C@@H]3C)O[C@@H]2C)C[C@H](O)[C@@H]1O (some centres undefined) | -64.8% (inactive) and -73.6% (active) |
| O=C(Nc1ccccc1Br)c1nc(Nc2ccccc2)c2ccccc2n1 | -74.2% (active) |
| Cn1cc(-c2ccncc2)c(-c2ccc(OCc3ccc4ccccc4n3)cc2)n1 | -77.6% (active) |
| Cc1cc(NC(=O)CC2CCCCC2)n(-c2ncnc3c2cnn3-c2ccc(Cl)cc2)n1 | 16.1% (inactive) |
| COCC(=O)N1CCC2(CC1)C(=O)N(c1cncnc1)c1ccccc12 | -5.94% (inactive) |
| O=S(=O)(c1ccc(Cl)c(Cl)c1)N1CCC2(CC1)Nc1ccccc1-n1cccc12 | 43% (inactive) |
| Cc1nn(CC(C)C)c2c1C(c1cnn3cccnc13)CC(=O)N2 (centres undefined) | -4.06% (inactive) |
| CN1CCC(NCCN(C)S(C)(=O)=O)CC1 | 12.1% (inactive) |
| COc1cc(CCC(C)NC(=O)c2ccc(C)cc2)ccc1OC(=O)c1ccc(C)cc1 (centres undefined) | -12.5% (inactive) |
| CCCN(CCC)C(=O)NCCCCCCNC(=O)N(CCC)CCC | -0.334% (inactive) |
| N#Cc1ccc(-c2ccc([C@@H]3[C@@H](CO)N4C(=O)CNC[C@H]34)cc2)cc1 | -24.8% (inactive) |
| COc1cccc(NC(=O)Nc2ccc3c(c2)C(=O)N(C)C[C@@H](OC)[C@H](C)CN(CC2CC2)[C@H](C)CO3)c1 | 63.1% (inactive) |
| C=CCn1c(SCc2ccc(C(=O)NCCO)cc2)nc2ccccc2c1=O | -34.4% (inactive) |
| COc1cccc(OCC(=O)NCCc2sc(-c3cccc(F)c3)nc2C)c1 | 11.4% (inactive) |
| CN1CCN(c2ccc3nc(-c4c(N)c5c(F)cccc5[nH]c4=O)[nH]c3c2)CC1 | -66.4% (inactive) and -77.3% (active) |

| Structure (SMILES) | activity change, negative = inhibition |
| --- | --- |
| CC(C)(C)c1ccc(Oc2ccc(NC(=O)Cc3cccs3)cn2)cc1 | -76.9% (active) |
| Cc1nc2c(c(N3CCN(C(=O)c4ccccc4F)CC3)n1)CN(Cc1ccccc1)CC2 | -27.3% (inactive) |
| COCCN(Cc1cccs1)C(=O)c1ccncc1Cl | 3.28% (inactive) |
| COc1ccc(S(=O)(=O)N2CCOCC2)cc1NC(=O)COc1ccccc1 | -52.6% (inactive) |
| Cc1cccc(-c2nc(C)c(CCNC(=O)C(=O)Nc3cccc(Cl)c3)s2)c1 | -6.82% (inactive) |
| O=S(=O)(c1ccccc1)N1CC2CN(Cc3ccc(O)cc3)CC2C1 (centres undefined) | -5.71% (inactive) |
| c1ccc(C2CCCN2Cc2ccc3occc3c2)nc1 (centres undefined) | 2.99% (inactive) |
| COc1cccc(-n2c(=O)c(C(=O)Nc3ccccc3F)c(O)c3cccnc32)c1 | 40% (inactive) |
| Cc1ccccc1-c1nc(Cn2nnc(C(=O)Nc3c(C)cccc3C)c2C)c(C)o1 | -38.6% (inactive) |
| CS(=O)(=O)Nc1ccc(-n2cnc(-c3ccccc3)c2)cn1 | 11.6% (inactive) |
| CCOC(=O)c1nc(NCCc2c[nH]c3ccc(Cl)cc23)c2c(C)noc2n1 | 46.7% (inactive) |
| COc1cccc2[nH]c(C(=O)N3CCCC(c4cc(CN(C)C)n(C)n4)C3)cc12 (centres undefined) | 5.73% (inactive) |
| COCC1c2nnn(CC3CC3)c2CCN1C(=O)N(C)C (centres undefined) | -2.44% (inactive) |
| Cc1cccc(-c2[nH]n3c(=O)cc(C(C)n4cnc5ccccc5c4=O)nc3c2C)c1 (centres undefined) | -29.3% (inactive) |
| CCc1nc(CN2CCC3(CC2)C(=O)N(CCc2ccccc2)C(=O)N3C)c(C)[nH]1 | -3.85% (inactive) |
| CCCC(=O)NCCc1sc(-c2cccc(F)c2)nc1C | 257% (inactive) |
| O=C(O)CC1CCC(c2ccc(-c3ccc(Nc4ccc(C(F)(F)F)nc4)cn3)cc2)CC1 (centres undefined) | -61.2% (inactive) |
| Cc1ccsc1CN(CCCN1CCOCC1)CC1=Cc2ccccc2OC1 | 97.9% (inactive) |
| O=C(NCCc1c[nH]c2ccccc12)c1cc(=O)nc2sc(N3CCCC3)nn12 | 5.09% (inactive) |
| CC1=C(C(=O)NCCCN2CCCCC2)C2(CCN(S(C)(=O)=O)CC2)OC1=O | 16.4% (inactive) |
| Cc1cc(C)c2c(-n3cccc3)c(C(=O)c3ccc(Cl)cc3)sc2n1 | -91.8% (active) |
| Cc1ccn(CC(=O)N2CCN3CCNC(=O)C3C2)n1 (centres undefined) | -2.78% (inactive) |
| CC1(C)[C@]2(C(=O)NCCCc3nc4ccccc4o3)CC[C@@]1(C)OC2=O | 4.16% (inactive) |

| Structure (SMILES) | activity change, negative = inhibition |
| --- | --- |
| Cc1ccc2c(c1)C1CN(C)CCC1N2S(=O)(=O)c1ccc(Oc2ccc([N+](=O)[O-])cc2)cc1 (centres undefined) | -88.8% (active) |
| CCn1c(=O)c(-c2nc(-c3ccc(F)c(Cl)c3)no2)c(O)c2ccccc21 | -48.5% (inactive) |
| C[C@@H](O)C#Cc1ccc([C@H]2[C@@H](CO)N3CCCCN(CC4CC4)C[C@@H]23)cc1 | -5.07% (inactive) |
| COc1ccc(S(=O)(=O)Nc2ccc3c(c2)C(=O)N([C@@H](C)CO)C[C@@H](C)[C@H](CN(C)Cc2ccc(C(F)(F)F)cc2)OCCCC[C@@H](C)O3)cc1 | -112% (active) |
| Cc1cc(CN(C)C(=O)c2coc(COc3ccc4sc(C)nc4c3)n2)on1 | 12.7% (inactive) |
| COC(=O)c1c(NCc2c(C)noc2C)c2cccc(Cl)c2[nH]c1=O | 7.07% (inactive) |
| COc1cccc(C(=O)Nc2ccc(-c3nc(Cn4nc(C)c(C)c4C)c(C)o3)cc2)c1 | -97.6% (active) |
| C[C@@H]1CCCCO[C@@H](CN(C)S(=O)(=O)c2ccccc2)[C@H](C)CN([C@H](C)CO)C(=O)c2cc(NC(=O)Nc3ccc4c(c3)OCO4)ccc2O1 | -79.4% (active) |
| CCN1CCN(c2ncnc3sc(C(=O)NCCc4c[nH]c5ccc(Cl)cc45)c(C)c23)CC1 | -83.1% (active) |
| CC(C)CNC(=O)c1ccc2c(c1)C(c1ncn(C(C)C)n1)CN2C(=O)c1ccccc1 (centres undefined) | -46.3% (inactive) |
| CO[C@@H]1CCN(C(=O)c2ccnn2C)[C@H]2CN(CC3CC3)C[C@@H]12 | 33.7% (inactive) |
| O=S(=O)(c1ccc(Cl)c(Cl)c1)N1CCc2c([nH]c3ccccc23)C1C(F)(F)F (centres undefined) | -82.6% (active) |
| CC(NC(=O)CCc1c[nH]c2ccccc12)c1cn2ncsc2n1 (centres undefined) | 23.4% (inactive) |
| O=C(Cc1ccccn1)N1[C@@H]2CNc3ccccc3[C@@H]2[C@@H]1CO | 1.07% (inactive) |
| CC[C@H]1CN(C(=O)CCc2cnccn2)CC[C@@]1(C)O | -44.1% (inactive) |
| CC(=O)NC1(c2ccc(F)cc2)CCN(Cc2ccc(Oc3ncccn3)cc2)CC1 | 9.39% (inactive) |
| CC(=O)Nc1ccc(NC(=O)CSc2nnnn2C2CCCCC2)cc1 | 2.96% (inactive) |
| CCC(=O)Nc1ccc(-c2nc(Cn3cccn3)c(C)o2)cc1 | 61.8% (inactive) |
| Cc1cnc(CN(C)C(=O)C(C)(C)NC(=O)c2cccs2)[nH]1 | -13.9% (inactive) |
| O=C(COc1ccccc1Cl)Nc1ccc(Oc2ccc(F)cc2)c(C(F)(F)F)c1 | -7.01% (inactive) |
| C[C@@H]1CN([C@H](C)CO)C(=O)c2cccc(NC(=O)c3ccc(-c4nccs4)cc3)c2O[C@@H]1CN(C)C(=O)Nc1ccc(C(F)(F)F)cc1 | -77.7% (active) |
| CO[C@@H]1CN(C)C(=O)c2ccc(NS(C)(=O)=O)cc2OC[C@@H](C)N(CC2CC2)C[C@@H]1C | -56.4% (inactive) |
| O=C(c1cn(-c2ccccc2)nn1)N(Cc1ccsc1)CC1CCCO1 (centres undefined) | 1.85% (inactive) |

| Structure (SMILES) | activity change, negative = inhibition |
| --- | --- |
| O=C(Nc1ccccc1N1CCOCC1)NC1CCN(C(=O)OCc2ccccc2)CC1 | -86.9% (active) |
| O=C(Nc1cnc2n1CCCC2)c1ccccc1-n1cncn1 | -1.83% (inactive) |
| COc1ccc(OCC(=O)N2CCC3(CC2)Nc2ccc(Cl)cc2-n2cccc23)cc1 | 25.9% (inactive) |
| C[C@H]1CN([C@@H](C)CO)S(=O)(=O)c2ccc(C#Cc3cccc(F)c3)cc2O[C@@H]1CN(C)S(=O)(=O)c1cn(C)cn1 | -91.2% (active) |
| Cc1cccc(CNC(=O)c2nc(Nc3cccc(C)c3)c3ccccc3n2)c1 | -89.5% (active) |
| CCN(CC)Cc1cnc2n1CCN(Cc1csc(C)n1)CC2 | 4.3% (inactive) |
| O=C(NCc1cccnc1)C1=NOC2(CCCN(C(=O)Cc3ccc(F)cc3)C2)C1 (centres undefined) | 53.7% (inactive) |
| CNC1(c2nnnn2CCOC(=O)Nc2ccc(Cl)cc2)CCCC1 | 93.6% (inactive) |
| CC(=O)N1CC2(CCN(C(=O)C3CCNCC3)CC2)CC1C(=O)O (centres undefined) | -40.5% (inactive) |
| CCCCCc1ccc(C#Cc2ccc(OC(F)F)cc2)cc1 | 5.21% (inactive) |
| CNC(=O)c1sc2ccccc2c1C1CCC(CNS(=O)(=O)c2cnn(C)c2)CC1 (centres undefined) | -10.6% (inactive) |
| c1cncc(-c2nc3c(c(NCCC4CCOC4)n2)CCNC3)c1 (centres undefined) | -9.13% (inactive) |
| Cc1ccc2[nH]c3c(c2c1)CCNC31C(=O)N(C)c2ccc(Br)cc21 (centres undefined) | 1.48% (inactive) |
| Cc1cc(N2CCN(c3nc(C)cc(C)n3)CC2)ncn1 | 3.08% (inactive) |
| O=C(Nc1nc(-c2ccc(Br)cc2)cs1)c1c(O)c2ccccc2[nH]c1=O | 8.75% (inactive) |
| CC(=O)Nc1ccccc1OC(=O)N1CCOCC1 | 0.117% (inactive) |
| CC(C)(O)CC[C@@H](O)[C@](C)(O)[C@@H]1CC[C@@]2(O)C3=CC(=O)[C@@H]4C[C@@H](O)[C@@H](O)C[C@]4(C)[C@@H]3CC[C@]12C | 12.2% (inactive) |
| O=S(=O)(c1ccc(F)c(F)c1)N1CCC2(CC1)Nc1ccc(Cl)cc1-n1cccc12 | 17.6% (inactive) |
| C=CCC1(O)C(C)C(c2ccccc2)N(C)C(c2ccccc2)C1C (centres undefined) | -91.3% (active) |
| CCOc1ccc(-c2nc3c(s2)CN(S(=O)(=O)c2cccc(C)c2)CC3)cc1 | 4.52% (inactive) |
